Bioassay records deposited in PubChem BioAssay by National Center for Advancing Translational Sciences (NCATS).
rTrxR1 inhibitor = qHTS Assay for Inhibitors of Mammalian Selenoprotein Thioredoxin Reductase 1 (TrxR1): qHTS; Thioredoxin reductase 1, cytoplasmic (Rattus norvegicus), O89049; recombinant rTrxR1, NADPH fluorescence consumption, selenite substrate; Potency, µM (series often up to 114 µM), usual class: inhibitors; hit rate 1% among 390,000; AID 588453, 2011; note: nearly all actives have a fitted effect of over 65% in size
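Rat TrxR1 (90 nM in the dispensed reagent) was pre-reduced with 400 uM NADPH for 5 min at room temperature, then incubated with compound for 15 min. After 400 uM selenite was added, NADPH fluorescence (Ex 340/Em 450 nm) was followed for 8 min.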
ClpP mod = qHTS Assay for Activators of ClpP | ATP-dependent Clp protease proteolytic subunit (Bacillus subtilis (strain 168)), P80244 | purified B. subtilis ClpP, FRET peptide cleavage, 20 min | Potency, µM (top dose mostly 57.5 µM) | hit rate 1.9% among 340,000; active = well fitted falling curve with a large enough effect; inconclusive = small, poorly fitted or top-dose-only effect; inactive = no such curve, though single readings can be large or run the other way; note: the source files actives as falling curves though it sought activators and does not explain the sign; nearly all actives have a fitted effect of over 65% in size
Target sequence (P80244 whole entry, looked up): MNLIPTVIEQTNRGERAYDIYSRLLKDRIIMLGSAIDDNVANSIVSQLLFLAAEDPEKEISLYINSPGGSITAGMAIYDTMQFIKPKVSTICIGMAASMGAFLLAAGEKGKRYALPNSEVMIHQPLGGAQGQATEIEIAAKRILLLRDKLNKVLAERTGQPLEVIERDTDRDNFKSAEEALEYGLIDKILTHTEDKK
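ClpP 10 microg/mL final, pH 8 Tris/KCl buffer with BSA, glycerol, Tween-20; compound pinned in; FRET-FV substrate; RT 20 min; Ex320/Em430; ΔFRET vs ADEP 5.8 microM, DMSO, no enzyme.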
TrxR1 substrate = qHTS Assay for Substrates of Mammalian Selenoprotein Thioredoxin Reductase 1 (TrxR1): qHTS; Thioredoxin reductase 1, cytoplasmic (Rattus norvegicus), O89049; hit rate 0.01% among 390,000; Potency, µM (top dose mostly 114 µM); purified TrxR1 substrate turnover, NADPH consumption readout; note: nearly all actives have a fitted effect of over 50% in size
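Rat TrxR1, dispensed at 90 nM, was prereduced with 400 uM NADPH (final) for 5 min at ~22 deg C, then incubated with compound 15 min before 400 uM selenite. A first-read NADPH fluorescence drop versus no-compound background flagged substrates.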
Apoferritin bind = qHTS Assay for Identification of Novel General Anesthetics; Ferritin light chain (Equus caballus), P02791; apoferritin/1-aminoanthracene competitive binding, fluorescence; Potency, µM (titrated, usually from 77.5 µM), most hits filed as inhibitors; hit rate 0.074% among 350,000; note: nearly all actives have a fitted effect of over 20% in size
Target sequence (P02791 2-175 limits assumed): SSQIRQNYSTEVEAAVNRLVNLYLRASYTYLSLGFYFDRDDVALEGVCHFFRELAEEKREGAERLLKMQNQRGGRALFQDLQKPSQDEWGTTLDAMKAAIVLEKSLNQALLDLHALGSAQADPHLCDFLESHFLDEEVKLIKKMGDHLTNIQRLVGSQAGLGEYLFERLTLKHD
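Concentration-response curves derived by four-parameter Hill fitting of normalized fluorescence, where compounds displaced 1-AMA from 10 uM horse apoferritin following a brief 10 min room-temperature incubation; propofol titration acted as positive control.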
miR-21 act = qHTS Assay for Modulators of miRNAs and/orActivators of miR-21; 340,000 tested, under 10 active; Potency, µM (highest dose often 38.3 µM), usual class: activators; HeLa miR-21 FLuc reporter, luciferase, 48 h;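 note: miR-21 action dims this reporter so a rising signal means less miR-21 action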
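HeLa miR-21-FLuc reporter line, endogenous miR-21; 2000 cells/well in DMEM/10% FBS; compound titration up to ~40uM final, 48 h, 37 degree Celsius; luciferase detection reagent, 15 min lysis, CCD luminescence.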
Numbers stand for hits; n = inactive; u = inconclusive; x = no result given; ! = not active in a repeat. Compounds with a hit are over-represented: about 2.5% of the library has one in this group of screens. Unless noted, calls come from the whole dose curve; as a rule, active = well fitted curve in the direction sought with a large enough effect; inconclusive = small, poorly fitted or top-dose-only effect, or another doubt; inactive = no such curve, though single readings can be large; an effect the other way counts as inactive or inconclusive.

SMILES	rTrxR1 inhibitor	ClpP mod	TrxR1 substrate	Apoferritin bind	miR-21 act
O=C(/C=C/c1ccco1)NCC1CCCO1 (configuration not stated)	28µM	n	n	n	n
N#CC1=C(N)SC(N)=C(C#N)C1c1ccc([N+](=O)[O-])cc1	50µM	n	n	n	n
C/C=C\C(=O)Nc1cccc(C2=NOC3(C2)C[C@@H](C(N)=O)N(C(=O)C2(C)CC2)C3)c1 (some centres not stated)	n	n	n	n	n
Cc1ccc(/C=C/C(=O)Nc2ccc(N(C)C)cc2)o1	n	n	n	n	n
CC(C)Oc1ccc(CNC(=O)c2ccc(CS(=O)Cc3ccccc3Cl)o2)cc1 (configuration not stated)	n	n	n	n	n
CC(C)CNC(=O)CSc1nc2scc(-c3ccccc3)c2c(=O)[nH]1	n	22µM	n	n	n
CC(C)CN(CC(C)C)C(=O)c1cc2c(=O)n3ccccc3nc2s1	n	n	n	n	n
CC(C)CN(C(=O)COC(=O)c1ccccc1NCc1ccco1)c1c(N)n(Cc2ccccc2)c(=O)[nH]c1=O	n	28µM	n	x	x
CC(=C/C(=O)O)/C=C/c1ccco1	28µM	n	n	n	n
Nc1ccc(/C=C/C(=O)c2ccco2)cc1	n	n	n	n	n
Cc1nn(C)c(C(=O)Sc2ccccc2)c1[N+](=O)[O-]	u	x	n	n	n
Cc1cccc(-c2nc(CS(=O)CC(=O)NC3CCCC3)c(C)o2)c1 (configuration not stated)	u	n	n	n	n
CC(=O)c1ccccc1S(=O)(=O)N1CCN(c2nc(-c3cccs3)nc3ccccc23)CC1	n	u	n	x	x
COc1cc2nc(Nc3cccc(F)c3)nc(N)c2cc1OC	n	32µM!	n	n	n
CCOC(=O)c1cc(C#N)c(SCC(=O)O)[nH]c1=O	n	x	n	n	n
Cc1ccccc1C(=O)OCC(=O)NCc1ccco1	n	n	n	x	x
COc1ccc(-n2c(SCC(=O)N/N=C(\C)c3cccnc3)nc3ccccc3c2=O)cc1	n	32µM	n	n	n
N#Cc1nc(-c2ccc(OCc3ccccc3)cc2)oc1NCc1cccnc1	n	u	n	n	n
Cc1ccc(/C=C/C(=O)NCc2ccc(S(N)(=O)=O)cc2)o1	16µM	x	n	n	n
COC(=O)c1ccc(-c2nc(CN3CCC(C(=O)N4CCOCC4)CC3)c(C)o2)cc1	n	7.9µM	n	n	n
COc1ccc(CC(=O)OCC(=O)NCc2ccco2)cc1	n	x	n	x	x
O=C(c1ccc(F)cc1)c1cn(Cc2ccccc2)c2cc3c(cc2c1=O)OCO3	n	n	n	n	n
CCOC(=O)N1CCc2c(sc3c2C(=O)NC(c2ccccc2)N3)C1 (configuration not stated)	n	28µM	n	n	n
CSc1[nH]c(=O)c(C(=O)O)cc1C#N	n	40µM	n	n	n
O=S(=O)(CS(=O)(=O)c1ccccc1)c1ccccc1	11.2µM	x	n	x	x
SMILES	rTrxR1 inhibitor	ClpP mod	TrxR1 substrate	Apoferritin bind	miR-21 act
CC1CN(N=Cc2ccc([N+](=O)[O-])o2)C(=N)O1 (configuration not stated)	35µM	x	n	x	x
CCC(C)c1ccc2oc(-c3ccc(NC(=O)Cn4cnc5c(=O)n(C)c(=O)n(C)c54)cc3)nc2c1 (configuration not stated)	n	11µM	n	n	n
Cc1ccc(S(=O)(=O)CCC(=O)c2cccc([N+](=O)[O-])c2)cc1	u	n	n	u	u
CCCOc1ncnc2c1[nH]c1ccccc12	n	14µM	n	n	n
C/C=C\C=C/C(=O)Nc1cccc(C2=NOC3(C2)C[C@@H](C(N)=O)N(C(=O)/C=C/CC)C3)c1 (some centres not stated)	16µM	n	n	n	n
O=C(c1ccc2c(c1)N(Cc1ccccc1)C(=O)c1ccccc1S2(=O)=O)N1CCN(Cc2ccccc2)CC1	n	n	n	n	n
O=C(O)/C=C/c1ccc([N+](=O)[O-])o1	10µM	x	n	n	n
COc1ccc(OC)c2c1C(=O)c1ccccc1C2=O	n	n	n	n	n
